Assay outcomes from PubChem BioAssay.
Shown are actives, neighbours in structure and some others; about 11% of the full set was active somewhere.
VDR inh = inhibitors of human vitamin D receptor. P11473. VDR-SRC2-3 peptide fluorescence polarization, 2 h. Potency, µM, without a hit: max response, negative = inhibition, hits mostly inhibitors. 0.93% of 400,000 active; note: % is set by controls: 0 for no effect and ±100 for the full control effect
Target sequence (P11473 whole entry, looked up): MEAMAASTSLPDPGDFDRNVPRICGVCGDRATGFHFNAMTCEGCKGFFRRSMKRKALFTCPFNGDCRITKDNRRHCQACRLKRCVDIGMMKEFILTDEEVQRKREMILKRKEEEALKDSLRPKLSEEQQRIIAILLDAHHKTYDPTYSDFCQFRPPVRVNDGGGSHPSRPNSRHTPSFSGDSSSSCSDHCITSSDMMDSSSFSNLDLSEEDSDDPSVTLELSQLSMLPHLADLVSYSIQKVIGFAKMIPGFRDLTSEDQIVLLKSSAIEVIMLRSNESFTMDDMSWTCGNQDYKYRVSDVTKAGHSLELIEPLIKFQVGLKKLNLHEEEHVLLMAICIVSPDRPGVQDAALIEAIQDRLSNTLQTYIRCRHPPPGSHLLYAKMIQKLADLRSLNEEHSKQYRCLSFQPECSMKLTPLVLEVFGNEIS
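Fluorescence polarization assay of small-molecule disruption of VDR binding to coregulator peptide SRC2-3. Compounds and controls pin-transferred, then read after 2 h incubation at ambient room temperature.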
PLK1 PBD block = blocks phosphopeptide binding to human PLK1 polo-box domain; 2.8% of 360,000 active; Plk1 PBD binding of FITC phosphopeptide, fluorescence polarization; P53350; AID 720504; Potency, µM, for the others: max response, negative = inhibition, most hits filed as inhibitors; note: series mostly up to about 57 µM; % is set by controls: 0 for no effect and ±100 for the full control effect; nearly all actives have a fitted effect of over 65% in size
BAZ2B block = BAZ2B (human) inhibition; AlphaScreen BAZ2B-H3K14Ac peptide displacement; Potency, µM (doses to about 114 µM), for the others: at the top dose activity change, negative = inhibition, hits mostly inhibitors; 4.4% of 360,000 active; note: % is set by controls: 0 for no effect and ±100 for the full control effect; nearly all actives have a fitted effect of over 60% in size
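AlphaScreen displacement of biotin-H3(5-23)K14Ac peptide (50 nM final) from BAZ2B (50 nM final) in PBS pH 7.4, 0.01% Tween-20; complex preformed 30 min RT, then compounds (top 110 uM) 30 min RT, beads 20 min dark.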
JMJD2A Tudor inh = inhibitors of human JMJD2A Tudor domain. O75164. AlphaScreen JMJD2A-Tudor / H3K4me3 peptide binding. Potency, µM (highest dose often 114 µM), for inactives: at the highest dose activity change, negative = inhibition, usual class: inhibitors. 4.4% of 390,000 active. AID 504339; note: % is set by controls: 0 for no effect and ±100 for the full control effect; nearly all actives have a fitted effect of over 50% in size
HP1b binding inh = inhibitors of HP1-beta chromodomain binding to methylated histone tails. AlphaScreen HP1-beta / biotin-H3K9me3 peptide binding. Potency, µM (top dose mostly 114 µM), for the others: top-dose activity change, negative = inhibition, hits mostly inhibitors. 0.56% of 390,000 active. AID 540317; note: nearly all actives have a fitted effect of over 70% in size
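AlphaScreen: HP1-beta (50 nM) preformed 30 min with biotin-H3(1-18)K9me3 peptide (50 nM) in PBS pH 7.4, 0.01% Tween-20. Compound added for 30 min at RT, then streptavidin donor/nickel chelate acceptor beads (10 ug/mL) for 30 min.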
G9a block = inhibitors of human histone lysine methyltransferase G9a; Q96KQ7; G9a H3K9 monomethylation, AlphaScreen, 2 h; Potency, µM (titrated, usually from 102 µM), without a hit: at the top dose activity, negative = inhibition, most hits filed as inhibitors; 8.8% of 350,000 active; AID 504332; note: % is set by controls: 0 for no effect and ±100 for the full control effect; nearly all actives have a fitted effect of over 75% in size
Target sequence (Q96KQ7 913-1193 limits assumed): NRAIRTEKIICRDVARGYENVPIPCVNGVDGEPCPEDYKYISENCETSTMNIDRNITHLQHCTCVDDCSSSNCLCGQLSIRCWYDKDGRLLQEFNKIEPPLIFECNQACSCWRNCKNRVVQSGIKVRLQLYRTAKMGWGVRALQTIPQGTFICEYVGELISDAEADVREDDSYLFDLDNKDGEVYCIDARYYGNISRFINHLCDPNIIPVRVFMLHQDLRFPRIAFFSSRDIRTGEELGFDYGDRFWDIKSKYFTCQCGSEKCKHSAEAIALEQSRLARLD
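G9a (20 nM) was preincubated 15 min with compound, then reacted 2 h at room temperature with 500 nM biotin-H3K9 peptide and 20 µM SAM. Monomethyl-H3K9 detected by AlphaScreen using anti-H3K9me1 antibody.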
* = called active by the depositor; ? = inconclusive; . = no result given; [ ] = another dose, or the depositor's remark. Calls come from the whole dose curve; as a rule, active = well fitted curve in the direction sought with a large enough effect; inconclusive = small, poorly fitted or top-dose-only effect, or another doubt; inactive = no such curve, though single readings can be large; an effect the other way counts as inactive or inconclusive. Potency is the fitted concentration of half-maximal effect.

SMILES	VDR inh	PLK1 PBD block	BAZ2B block	JMJD2A Tudor inh	HP1b binding inh	G9a block
COc1ccc(N2Cc3cccc(C(=O)N4CCOCC4)c3C2=O)cc1	-10.8%	-1.7%	4.6%	7.6%	29.1%	-2.8%
Cc1ccc(S(=O)(=O)N2CCOCC2)cc1NC(=O)c1cc([N+](=O)[O-])ccc1N1CCOCC1	7.2%	-8.8%	-5.9%	-25.3%	-5.5%	56.2µM*
COC(=O)c1ccc(CN2CCN(CC=C(C)C)C(CCO)C2)cc1 (stereo not given)	1.8%	-1.1%	?	5.5%	40.9%	44.7µM*
O=C(O)CN1C(=O)/C(=C2\C(=O)N(Cc3ccccc3Cl)c3ccccc32)SC1=S	-19.3%	26.7µM*	?	?	-35.9%	14.1µM*
c1ccc(NC2=NCCCCS2)cc1	-4.9%	-10.5%	-2.7%	-16.7%	6.0%	17.5%[59 µM]
COCCOC(=O)C1=C(C)NC(SCC(=O)NC(C)(C)C)=C(C#N)C1c1ccco1 (stereo not given)	-16.4%	-5.8%	-4.3%	89.1µM*	27.3%	-9.4%[59 µM]
O=P(O)(Cc1ccccc1)c1ccccc1	.	-2.2%	.	.	.	.
Cc1cc(C)n(-c2ccc(C(F)(F)F)cc2[N+](=O)[O-])n1	-4.2%	0.1%	-19.6%	1.0%	15.3%	-5.6%[59 µM]
Nc1nccc(-c2nn(-c3ccc(Cl)cc3)ccc2=O)n1	-6.7%	2.0%	-1.3%	-2.0%	45.0%	.
Cc1ccc(SCC(=O)OCn2nnc3ccccc3c2=O)cc1C	-6.0%	-11.8%	10.4%	16.7%	89.5%	-12.7%[59 µM]
COc1ccc(C(=O)NCC(=O)N/N=C/c2ccco2)cc1OC	18.3%	-9.3%	-7.9%	-8.2%	28.5%	70.8µM*
Cc1cc(C)nc(Nc2cccc(C(F)(F)F)c2)n1	0.2%	0.4%	7.9%	-3.4%	39.3%	50.1µM*
C#CCOCCOCCOCCNc1nc(N2CCN(C(=O)[C@H]([C@@H](C)CC)n3cc(CCCN=C(N)N)nn3)CC2)nc(N2CCN(C(=O)[C@H](C)n3cc(CCCN=C(N)N)nn3)CC2)n1	11.7%	-0.7%	?	-31.2%	18.8%	39.8µM*
CCCCN(C(=O)c1cc2c(s1)CCC2)c1c(N)n(CC(C)C)c(=O)[nH]c1=O	4.4%	-4.7%	?	-35.3%	-6.3%	2.5%[12.7 µM]
Cc1[nH]c2ccccc2c1N=Nc1ccc(F)cc1	11.4%	-14.1%	31.6µM*	89.1µM*	?	39.8µM*
CCCCCCC(=O)Nc1ccc2nc3c(=O)n(C)c(=O)n(C)c3nc2c1C	1.2%	.	2.4%	-13.7%	7.7%	-6.2%[59 µM]
Cc1ccc(-c2nn(-c3cc(Cl)ccc3[N+](=O)[O-])c(=O)c3ccccc23)cc1C	-12.1%	0.1%	44.7µM*	?	?	-4.6%[0.501 µM]
O=C(NNc1c2ccccc2nc2ccccc12)c1ccc(O)cc1	15.6%	-4.8%	28.2µM*	-32.3%	?	?
CN1C2CCCC1CC(NC(=O)c1nn(C)c3ccccc13)C2 (stereo not given)	2.8%	.	.	.	.	?
CCOc1ccc(C2N(c3cc(C)on3)C(=O)C3CCCN32)cc1OC (stereo not given)	-26.6%	26.7µM*	-12.5%	35.5µM*	?	?
CC1(c2ccc(OC(F)F)cc2)NC(=O)N(CC(=O)Nc2ccc3[nH]c(=O)[nH]c3c2)C1=O (stereo not given)	-1.0%	-6.4%	-6.1%	-25.6%	-14.9%	56.2µM*
O=C(CCN1C(=O)/C(=C\c2cccc(Br)c2)SC1=S)N1CCOCC1	4.3%	2.0%	-14.6%	-13.1%	2.4%	10.5%
c1coc(CNc2nc(-c3cccs3)cs2)c1	-22.0%	-23.0%	44.7µM*	?	-32.0%	20µM*
O=C(/C=C/c1ccco1)N1CCN(S(=O)(=O)c2ccc(F)c(F)c2F)CC1	-8.4%	-6.7%	-22.6%	-7.7%	27.7%	?
O=C1/C(=C/c2ccccc2[N+](=O)[O-])COc2ccccc21	22.4µM*	?	?	?	-20.2%	?
SMILES	VDR inh	PLK1 PBD block	BAZ2B block	JMJD2A Tudor inh	HP1b binding inh	G9a block
O=C(NCc1ccco1)c1ccc(Cl)s1	-13.6%	-9.5%	-19.9%	-20.1%	-15.1%	1.7%
CSc1nnc2n(-c3cccc(C)c3)c(=O)c3c4c(sc3n12)CCCC4	-13.9%	.	-0.2%	-9.3%	27.3%	-43.6%[59 µM]
Cc1ccc(CSc2nc3c(c(=O)[nH]c(=O)n3C)n2CCC(C)C)cc1	-12.0%	-16.0%	14.7%	-13.8%	25.3%	0.4%
O=C1CC[C@@H](C(=O)N[C@@H](Cc2cnc[nH]2)C(=O)N[C@@H](Cc2c[nH]c3ccccc23)C(=O)N[C@@H](CO)C(=O)N[C@@H](Cc2ccc(O)cc2)C(=O)O)N1	-3.3%	.	.	.	.	.
CC(=O)Nc1ccc(NC(=O)c2nc(S(=O)(=O)Cc3ccccc3)ncc2Cl)cc1	-22.1%	16.8µM*	-29.8%	0.4%	46.6%	-11.6%[0.501 µM]
COc1cc2c(cc1OC)CN(c1nc(CN3CCOCC3)nc3sc4c(c13)CCCC4)CC2	9.0%	-5.8%	44.7µM*	50.1µM*	?	44.7µM*
CCOc1ccc(NC(=O)c2nc(S(=O)(=O)Cc3ccccc3F)ncc2Cl)cc1	?	.	-2.2%	-4.7%	48.1%	-38.8%[59 µM]
C=C(CCO)C1=CCN(S(=O)C(C)(C)C)[C@H]1CCO (stereo not given in full)	-2.6%	-15.6%	.	-9.6%	50.6%	.
O=C1CN(C(=O)c2c(F)cccc2F)C(c2ccc(F)cc2)c2cc(F)ccc2N1 (stereo not given)	-4.7%	5.8%	-13.8%	-16.4%	17.8%	-1.2%
COc1cc(Br)c(CN2C(=O)NC3(CCCCCC3)C2=O)cc1OC	1.9%	-11.6%	-7.2%	-1.4%	10.9%	44.7µM*
O=C1C(=O)N(Cc2cccc([N+](=O)[O-])c2)c2ccccc21	?	-14.8%	-24.9%	-15.6%	-2.5%	12.3%[59 µM]
Cc1ccc2c(c1)c1c3n2CCN(C=O)C3CCC1 (stereo not given)	3.6%	-19.5%	?	?	-15.5%	50.1µM*
O=[N+]([O-])c1cc(Cl)ccc1Oc1ccc(-c2nnco2)cc1	-10.3%	-5.8%	-24.1%	-10.5%	21.1%	?
CCOC(=O)C1(C)CCCCCN1C(=O)c1ccc(OC)cc1 (stereo not given)	.	-2.7%	.	.	.	.
CC(C)c1ccc(/C=C2\SC(=S)N(CC(=O)NCCCN3CCOCC3)C2=O)cc1	-3.3%	-9.0%	31.6µM*	?	?	79.4µM*
C=CCn1c(SCC(=O)Nc2ccc3c(c2)CCC3)nc2ccccc2c1=O	-2.0%	-9.5%	5.9%	-6.0%	15.0%	-6.9%[59 µM]
CC(=O)c1ccc(N(CC(=O)NC2CCS(=O)(=O)C2)S(=O)(=O)c2ccc(Cl)cc2)cc1 (stereo not given)	-16.1%	-20.7%	8.2%	-10.0%	22.5%	-0.6%[12.7 µM]
Cc1ccccc1NS(=O)(=O)c1nnc(NC(=O)c2ccc(Cl)cc2)s1	-0.5%	-11.8%	4.1%	-16.3%	36.4%	-17.2%
